# From PubChem BioAssay (EPA / NIEHS)
# Inconclusive results are not listed. The source made the active and inactive calls. The calls were made as follows, unless noted: active = hit-call score of the fitted dose curve at least 0.9, where 1 is the maximum; inactive = score below 0.9.
# Legend:
# [1] = CCTE_Harrill_HTTr_Viability_MCF7: CCTE's 6-hour Cell Viability Assessment for the High-Throughput Transcriptomics (HTTr) Platform, in MCF-7 cells cultured in DMEM + 10% fetal bovine serum, Harrill Lab (AID 2284010)
# Method in brief: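 Eight-point concentration series, six-hour exposure. Propidium iodide exclusion imaged to assess membrane integrity as a cytotoxicity readout; bidirectional fitting was done with DMSO as negative control and activity baseline.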
# [2] = CCTE_Harrill_HTTr_Apoptosis_MCF7: CCTE's 6-hour Apoptosis Assessment for the High-Throughput Transcriptomics (HTTr) Platform, in MCF-7 cells cultured in DMEM + 10% fetal bovine serum, Harrill Lab (AID 2284011)
# Method in brief: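 Apoptosis in MCF-7 cells grown in DMEM with 10% fetal bovine serum was scored after a six hour exposure by high content imaging of caspase-3/7 activation (CellEvent Caspase 3/7 Green), with DMSO serving as negative control and baseline.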
# [3] = CCTE_Harrill_HTTr_CellCount_MCF7: CCTE's Cell Proliferation Assessment for the High-Throughput Transcriptomics (HTTr) Platform, Harrill Lab (AID 2284012; active = hit-call score of the fitted dose curve at least 0.9, where 1 is the maximum;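 also: count of Hoechst-stained nuclei per well by high-content imaging in MCF-7 cells; cells exposed to compound for six hours; intended direction is loss of nuclei count meaning fewer cells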)
# Method in brief: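 For this full-screen endpoint, MCF-7 cultures received eight compound dilutions for six hours. Well nuclei counts from Hoechst imaging were analyzed relative to DMSO.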
# [4] = CCTE_Shafer_MEA_acute_spike_number: CCTE's Neural Acute Assay for Total Number of Spikes, Shafer Lab (AID 2284008)
# Method in brief: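 Using an adaptive detector set to 8x rms noise, spikes were counted in 40-min windows before and after compound addition (0.03-40 uM) to rat cortical networks at 37 C; the well-level change from baseline was analysed relative to DMSO.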
# [5] = CCTE_Shafer_MEA_acute_firing_rate_mean: CCTE's Neural Acute Assay for Mean Firing Rate, Shafer Lab (AID 2284009);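 also: analyzed for loss of signal so actives lower firing rate relative to DMSO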
# Method in brief: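 Primary rat cortical neurons on 16-electrode MEA wells were exposed on DIV 13 or 15 to compound (0.03-40 uM). Spike counts per recording time, averaged over electrodes, were compared between 40-min baseline and 40-min post-exposure recordings as percent change.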
# [6] = CCTE_Shafer_MEA_acute_burst_number: CCTE's Neural Acute Assay for Single-Electrode Bursts, Shafer Lab (AID 2284013)
# Method in brief: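 Primary rat cortical neurons on 16-electrode MEA wells, DIV 13 or 15, exposed to compound (0.03-40 uM; ≥3 wells); 40-min recordings at 37 C before and after treatment. Burst count expressed as percent change from baseline, DMSO as negative control.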
# [7] = CCTE_Shafer_MEA_acute_burst_duration_mean: CCTE's Neural Acute Assay for Mean Burst Duration, Shafer Lab (AID 2284014);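 also: hits are decreases in mean burst duration relative to DMSO controls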
# Method in brief: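 Mean burst duration was compared between a 40 min baseline and a 40 min recording in the presence of compound (0.03-40 uM, 37 C), giving percent change per well. Cultures were rat cortical neurons at DIV 13 or 15; wells needed ≥10 active electrodes.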
# [8] = CCTE_Shafer_MEA_acute_per_burst_spike_number_mean: CCTE's Neural Acute Assay for Average Number of Spikes Per Burst, Shafer Lab (AID 2284015);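 also: hits are decreases in mean spikes per burst versus baseline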
# Method in brief: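 Rat primary cortical neurons on 48-well MEAs (DIV 13 or 15) were treated with 0.03-40 uM compound at 37 C. Mean spikes per burst over 40 min were recorded before and after exposure and expressed as percent change from baseline, relative to DMSO.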
# [9] = CCTE_Shafer_MEA_acute_interburst_interval_mean: CCTE's Neural Acute Assay for Mean Interburst Interval, Shafer Lab (AID 2284016);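 also: percent change of mean interburst interval versus each well's own pre-dose baseline; curves fitted for decrease in interburst interval relative to DMSO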
# Method in brief: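 Rat primary cortical neurons on 48-well MEAs at DIV 13 or 15 were exposed acutely to 0.03-40 uM. Spikes detected at 8x rms noise, 37 C. Mean interburst interval from 40 min recordings expressed as percent change from 40 min pre-treatment baseline.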
# [10] = CCTE_Shafer_MEA_acute_burst_percentage_mean: CCTE's Neural Acute Assay for Percentage of Spikes in a Burst, Shafer Lab (AID 2284017)
# Method in brief: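 Primary rat cortical neurons on 48-well MEA plates, treated on DIV 13 or 15 at 0.03-40 uM. Spikes detected at 8x rms noise at 37C; percent change from 40-min baseline to 40-min post-dose recording, fitted versus DMSO.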
# [11] = CCTE_Shafer_MEA_acute_burst_percentage_std: CCTE's Neural Acute Assay for Standard Deviation of Burst Percentage, Shafer Lab (AID 2284018);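 also: fitted in the negative direction so actives lower burst percentage SD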
# Method in brief: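 Value is percent change from baseline in the across-electrode SD of spikes-in-bursts percentage, wells with >/= 10 active electrodes. Acute 40-min exposure to 0.03-40 uM on DIV 13 or 15 rat cortical cultures, recorded at 37 C after 40-min baseline.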
structure (smiles),measurement,setting,value
CC1(C)O[C@@H]2C[C@H]3[C@@H]4C[C@H](F)C5=CC(=O)C=C[C@]5(C)[C@@]4(F)[C@@H](O)C[C@]3(C)[C@]2(C(=O)CO)O1,outcome,[1],inactive
same,outcome,[2],inactive
same,outcome,[3],inactive
O=C(C(Cl)Cl)N1CCOC12CCCCC2,outcome,[1],inactive
same,outcome,[2],inactive
Cn1c([N+](=O)[O-])cnc1COC(N)=O,outcome,[1],inactive
same,outcome,[2],inactive
CC(=O)[C@@]1(O)CC[C@H]2[C@@H]3C[C@H](C)C4=CC(=O)C=C[C@]4(C)[C@@]3(F)[C@@H](O)C[C@@]21C,outcome,[1],inactive
same,outcome,[2],inactive
same,outcome,[3],inactive
CCCNC(=O)NS(=O)(=O)c1ccc(Cl)cc1,outcome,[1],inactive
same,outcome,[2],inactive
O=C1C=CC(=O)O1,outcome,[1],inactive
same,outcome,[2],inactive
CC(=O)OC(C)C,outcome,[1],inactive
same,outcome,[2],inactive
CCCCOCCOC(=O)COc1nc(Cl)c(Cl)cc1Cl,outcome,[1],inactive
same,outcome,[2],inactive
same,outcome,[3],inactive
CCO[Si](C)(OCC)OCC,outcome,[4],inactive
same,outcome,[5],inactive
same,outcome,[6],inactive
same,outcome,[7],inactive
same,outcome,[8],inactive
same,outcome,[9],inactive
same,outcome,[10],inactive
same,outcome,[11],inactive
O=C1CCCC1,outcome,[1],inactive
same,outcome,[2],inactive
Cc1ccccc1C,outcome,[1],inactive
same,outcome,[2],inactive
O=Cc1ccc(CO)o1,outcome,[1],inactive
same,outcome,[2],inactive
O=C(O)c1ccccc1Nc1cccc(C(F)(F)F)c1,outcome,[1],inactive
same,outcome,[2],inactive
COC(=O)C1=C(C)NC(C)=C(C(=O)OCC(C)C)C1c1ccccc1[N+](=O)[O-] (configuration not stated),outcome,[1],inactive
same,outcome,[2],inactive
same,outcome,[3],inactive
CN1C(=O)N(C)C(O)C1O (configuration not stated),outcome,[4],inactive
same,outcome,[5],inactive
same,outcome,[6],inactive
same,outcome,[7],inactive
same,outcome,[8],inactive
same,outcome,[9],inactive
same,outcome,[10],inactive
same,outcome,[11],inactive
Cc1cc(=O)n(-c2ccccc2)n1C,outcome,[1],inactive
same,outcome,[2],inactive
Cc1ccc(C(C)(C)C)cc1,outcome,[1],inactive
same,outcome,[2],inactive
same,outcome,[3],inactive
Cc1cccc(N(C)C(=S)Oc2ccc3ccccc3c2)c1,outcome,[1],inactive
same,outcome,[2],inactive
Cc1c(C)c([N+](=O)[O-])c(C(C)(C)C)c([N+](=O)[O-])c1C,outcome,[1],inactive
same,outcome,[2],inactive
C=CC(=O)NC(C)(C)CS(=O)(=O)O,outcome,[1],inactive
same,outcome,[2],inactive
Cc1cnc(NC(=O)C2=C(O)c3ccccc3S(=O)(=O)N2C)s1,outcome,[1],inactive
same,outcome,[2],inactive
C#CC1(O)CC[C@H]2[C@@H]3CCC4=CCCC[C@@H]4[C@H]3CC[C@@]21C (some centres not stated),outcome,[1],inactive
same,outcome,[2],inactive
O=C1CCCCCCCCCCC(=O)OCCO1,outcome,[1],inactive
same,outcome,[2],inactive
O=C(c1ccc(O)cc1)c1ccc(O)cc1O,outcome,[4],inactive
same,outcome,[5],inactive
same,outcome,[6],inactive
same,outcome,[7],inactive
same,outcome,[8],inactive
same,AC50,[9],15 µM (active)
same,outcome,[10],inactive
same,outcome,[11],inactive
[Cl][Nd]([Cl])[Cl],outcome,[1],inactive
same,outcome,[2],inactive
O=C(/C=C/C=C/c1ccc2c(c1)OCO2)N1CCCCC1,outcome,[1],inactive
same,outcome,[2],inactive
CC1(C)[C@H]2CC[C@]1(C)C(=O)C2,outcome,[1],inactive
same,outcome,[2],inactive
same,outcome,[3],inactive
CC(=O)OCC(=O)[C@@]12N=C(C)O[C@@H]1C[C@H]1[C@@H]3CCC4=CC(=O)C=C[C@]4(C)[C@H]3[C@@H](O)C[C@@]12C,outcome,[1],inactive
same,outcome,[2],inactive
same,outcome,[3],inactive
O=C(Nc1ccccc1)c1ccccc1O,outcome,[1],inactive
same,outcome,[2],inactive
same,outcome,[3],inactive
O=c1c2ccccc2oc2ccccc12,outcome,[1],inactive
same,outcome,[2],inactive
same,outcome,[3],inactive
c1ccc2c(c1)ccc1cc3c(ccc4ccccc43)cc12,outcome,[1],inactive
same,outcome,[2],inactive
CCCCCC/C=C\CCCCCCCC(=O)O,outcome,[1],inactive
same,outcome,[2],inactive
same,outcome,[3],inactive
O=C(Nc1cccc(C(F)(F)F)c1)c1cc(Br)cc(Br)c1O,outcome,[1],inactive
same,outcome,[2],inactive
same,outcome,[3],inactive
C[C@]12CCC(=O)C=C1CC[C@@H]1[C@@H]2C(=O)C[C@@]2(C)[C@H]1CC[C@]2(O)C(=O)CO,outcome,[1],inactive
same,outcome,[2],inactive
same,outcome,[3],inactive
NC(=O)OCC(COC(N)=O)c1ccccc1,outcome,[1],inactive
same,outcome,[2],inactive
same,outcome,[3],inactive
CC(=O)Nc1nnc(S(N)(=O)=O)s1,outcome,[1],inactive
same,outcome,[2],inactive
same,outcome,[3],inactive
CCN(Cc1cccc(S(=O)(=O)O)c1)c1ccc(C(=C2C=CC(=[N+](CC)Cc3cccc(S(=O)(=O)[O-])c3)C=C2)c2ccccc2)cc1,outcome,[1],inactive
same,outcome,[2],inactive
same,outcome,[3],inactive
O=C1c2cccc(O)c2C(=O)c2c(O)cc(CO)cc21,outcome,[1],inactive
same,outcome,[2],inactive
same,outcome,[3],inactive
COc1ccc(-c2coc3cc(O)ccc3c2=O)cc1,outcome,[1],inactive
same,outcome,[2],inactive
same,outcome,[3],inactive
CCCOC(=O)CCCCC(=O)OCCC,outcome,[1],inactive
same,outcome,[2],inactive
same,outcome,[3],inactive
NC(=O)c1ccccc1O,outcome,[1],inactive
same,outcome,[2],inactive
same,outcome,[3],inactive
CN(C)c1ccc(N=Nc2ccccc2C(=O)O)cc1,outcome,[1],inactive
same,outcome,[2],inactive
same,outcome,[3],inactive
Nc1ccc(N=Nc2ccccc2)c(N)n1,outcome,[1],inactive
same,outcome,[2],inactive
same,outcome,[3],inactive
Cc1cc(C)c(C)cc1C,outcome,[1],inactive
same,outcome,[2],inactive
same,outcome,[3],inactive
C1CN(SSN2CCOCC2)CCO1,outcome,[1],inactive
same,outcome,[2],inactive
same,outcome,[3],inactive
CCOC(=O)N1CCC(=C2c3ccc(Cl)cc3CCc3cccnc32)CC1,outcome,[1],inactive
same,outcome,[2],inactive
same,outcome,[3],inactive
CCCCCCCCCCCCCCCC(=O)OCC,outcome,[1],inactive
same,outcome,[2],inactive
same,outcome,[3],inactive
OC1CCCCCCCCCCC1,outcome,[1],inactive
same,outcome,[2],inactive
same,outcome,[3],inactive
O=c1[nH]c(=O)c2[nH]c(=O)[nH]c2[nH]1,outcome,[1],inactive
same,outcome,[2],inactive
same,outcome,[3],inactive
CCC(=O)Oc1ccc(/C(CC)=C(\CC)c2ccc(OC(=O)CC)cc2)cc1,outcome,[1],inactive
same,outcome,[2],inactive
same,outcome,[3],inactive
CC(=O)NS(=O)(=O)c1ccc(N)cc1,outcome,[1],inactive
same,outcome,[2],inactive
same,outcome,[3],inactive
CC[C@H]1OC(=O)[C@H](C)[C@@H](O[C@H]2C[C@@](C)(OC)[C@@H](O)[C@H](C)O2)[C@H](C)[C@@H](O[C@@H]2O[C@H](C)C[C@H](N(C)C)[C@H]2O)[C@](C)(O)C[C@@H](C)C(=NOCOCCOC)[C@H](C)[C@@H](O)[C@]1(C)O,outcome,[1],inactive
same,outcome,[2],inactive
same,outcome,[3],inactive
